From PubChem
WT yeast gro inh: growth inhibition of WT strain, primary screen, mitochondrial fusion inhibitor project, WT and mutant strains, chemical genetic; mitochondrial fusion phenotypic screen; AID 1362, 2008; inhibition, % at 10 µM; actives 2.1% (n = 190,000); in the data active = inhibition above about 58%; tested in S. cerevisiae
RAM inhibit: inhibitors of the yeast RAM network, primary screen, dse1pr::URA3 reporter, 5-FOA selection. S. cerevisiae dse1pr::URA3 reporter, 5-FOA growth OD615, 2 d; analog-sensitive cbk1-as2 kinase mutant strain. actives 1.8% (n = 190,000). inhibition, % at 50 µM;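 active = inhibition above a set limit, 3 SD over mean compound inhibition, cut at about 8.4% in these data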;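 note: inhibition rescues growth on 5-FOA so higher OD means more RAM inhibition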
L major viab: Leishmania major promastigote growth inhibition, primary screen. Leishmania major promastigotes, resazurin fluorescence viability. inhibition, % at 10 µM. actives 9% (n = 200,000); in the data active = inhibition above about 50%;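 note: promastigotes grown with compound for 44 hours at 28 °C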
CHOP inh: inhibitors of CHOP promoter induction, primary screen, cell-based, unfolded protein response, luciferase reporter; AID 2732, 2010; actives 3.8% (n = 220,000); CHO-K1 CHOP-promoter luciferase, tunicamycin-induced, 15-18 h; inhibition, % at 10 µM;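 active = compounds that reduced the stress-induced luciferase reporter signal by more than about 70% of percent inhibition, limit read from the data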
Numbers stand for hits. The list is not random: actives were taken first. Their share in the collection is about 13%.

CCOC(=O)c1nc(NCc2ccccc2)c2ccccc2n1 was read as WT yeast gro inh inactive, RAM inhibit inactive, L major viab 52 and CHOP inh inactive.
Cc1ccc2c(c1)-c1c(ssc1=S)C(C)(C)N2C(=O)CSC1=NCCS1 was read as WT yeast gro inh inactive, RAM inhibit inactive, L major viab 87 and CHOP inh inactive.
Screening CC(=O)OCCN(Cc1ccccc1)Cc1ccc2c(c1)OCO2 returned WT yeast gro inh inactive, RAM inhibit inactive, L major viab inactive and CHOP inh 70.
Cc1ccc2nc(Cl)c3cc(C(=O)NCCCN4CCCC4)sc3c2c1 was read as WT yeast gro inh inactive, RAM inhibit inactive, L major viab 101 and CHOP inh inactive.
`C=CCNCCOCCOc1ccc(C)cc1[N+](=O)[O-]` gave WT yeast gro inh inactive, RAM inhibit inactive, L major viab 81.3 and CHOP inh inactive.
For Cc1ccc(CN2CC(C(=O)Nc3ccc4c(C)cc(=O)oc4c3)CC2=O)cc1 (stereo not given) the results were WT yeast gro inh inactive, RAM inhibit inactive, L major viab inactive and CHOP inh inactive.
Screening O=C(CSc1nnc(-c2ccccc2)c(-c2ccccc2)n1)Nc1ccc(Br)cn1 returned WT yeast gro inh inactive, RAM inhibit inactive, L major viab 66 and CHOP inh inactive.
For O=C(COc1ccc(S(=O)(=O)NC2CCCCC2)cc1Cl)NCC1CCCO1 (stereo not given) the results were WT yeast gro inh inactive, RAM inhibit inactive, L major viab inactive and CHOP inh inactive.
O=C(CCl)Nc1cccc(S(=O)(=O)NC2=NCCC2)c1 was read as CHOP inh inactive.
Screening COc1ccccc1CN(C)CC(=O)Nc1ccccc1-c1ccccc1 returned WT yeast gro inh inactive, RAM inhibit inactive, L major viab inactive and CHOP inh inactive.
For O=C(NC(Cc1ccccc1)C(=O)O)/C(=C/c1ccco1)NC(=O)c1cccc(Br)c1 (stereo not given) the results were WT yeast gro inh inactive, RAM inhibit inactive, L major viab inactive and CHOP inh inactive.
Cc1nn(C)c(Sc2ccccc2N)c1[N+](=O)[O-] was read as WT yeast gro inh inactive, RAM inhibit inactive, L major viab inactive and CHOP inh inactive.
`CC1(C)Cc2c(sc(NC(=O)c3ccc4ncsc4c3)c2C(N)=O)C(C)(C)N1` gave WT yeast gro inh inactive, RAM inhibit inactive, L major viab 78 and CHOP inh inactive.
Screening O=C(COC(=O)Cn1cnc2ccccc2c1=O)Nc1cc(Cl)ccc1[N+](=O)[O-] returned WT yeast gro inh inactive, RAM inhibit inactive, L major viab inactive and CHOP inh inactive.
CCOC(=O)c1cc(C)n(CCCN2CCOCC2)c1C was read as WT yeast gro inh inactive, RAM inhibit inactive, L major viab 90.3 and CHOP inh inactive.
COc1ccc(-c2cc(C(F)(F)F)nc(SCC(=O)Nc3cc(C)on3)n2)cc1OC was read as WT yeast gro inh inactive, RAM inhibit 8.7, L major viab inactive and CHOP inh inactive.
Screening CC(=O)Oc1ccc(N(C(C)=O)S(=O)(=O)c2cccs2)cc1 returned WT yeast gro inh 66, RAM inhibit inactive, L major viab inactive and CHOP inh inactive.
`OCCCc1nc2ccccc2[nH]1` gave WT yeast gro inh inactive, RAM inhibit inactive, L major viab inactive and CHOP inh inactive.
For COc1cccc(-c2csc3nnc(SCC(=O)c4ccc(NC(C)=O)cc4)n23)c1 the results were WT yeast gro inh inactive, RAM inhibit inactive, L major viab inactive and CHOP inh 78.6.
`O=C(NC1CCCCCC1)c1ccc(CN2CCOCC2)cc1` gave WT yeast gro inh inactive, RAM inhibit inactive, L major viab 59.3 and CHOP inh inactive.
For Cc1cc2nc(CSc3ccc(Cl)cc3)cc(=O)n2[nH]1 the results were WT yeast gro inh inactive, RAM inhibit inactive, L major viab inactive and CHOP inh inactive.
O=C(Nc1nc2ccccc2n1Cc1ccccc1)c1ccco1 was read as WT yeast gro inh inactive, RAM inhibit inactive, L major viab 73 and CHOP inh inactive.
Screening CCNc1nc(NC(C)C)nc(N(n2cnnc2)S(=O)(=O)c2ccc(C)cc2)n1 returned WT yeast gro inh inactive, RAM inhibit inactive, L major viab 58 and CHOP inh inactive.
`O=C(NCc1ccccc1)C1=C[C@@H](c2csc3ccccc23)C[C@@H](OCc2ccc(CO)cc2)O1` gave WT yeast gro inh inactive, RAM inhibit inactive, L major viab 74 and CHOP inh inactive.
`CCOC(=O)C1(CCc2ccccc2)CCN(C(=O)C2CCOCC2)CC1` gave WT yeast gro inh inactive, RAM inhibit inactive, L major viab inactive and CHOP inh inactive.
For O=C1CN(C(=O)/C=C/c2ccco2)c2ccccc2N1 the results were WT yeast gro inh inactive, RAM inhibit inactive, L major viab inactive and CHOP inh inactive.
For Cc1ccc(C(=O)O/N=C/c2c(N3CCOCC3)n(C)c3ccccc23)cc1 the results were WT yeast gro inh inactive, RAM inhibit inactive, L major viab 98 and CHOP inh inactive.
`O=C(O/N=C1\CCCCC1c1ccc([N+](=O)[O-])cc1[N+](=O)[O-])c1c(F)cccc1F` (stereo not given) gave WT yeast gro inh inactive, RAM inhibit inactive, L major viab 62.0 and CHOP inh inactive.
For COCCNC(=S)N(CCc1c(C)[nH]c2ccc(C)cc12)Cc1cc(OC)c(OC)c(OC)c1 the results were WT yeast gro inh inactive, RAM inhibit inactive, L major viab 53 and CHOP inh inactive.
`COc1cc(/C=C2\SC(=Nc3ccccc3)N(Cc3ccco3)C2=O)ccc1OC(C)C(=O)O` (stereo not given) gave WT yeast gro inh inactive, RAM inhibit inactive, L major viab inactive and CHOP inh inactive.
CCC(=O)N1CCc2cc(S(=O)(=O)CCC(=O)Nc3ccc(OC)c(OC)c3)ccc21 was read as WT yeast gro inh inactive, RAM inhibit inactive, L major viab inactive and CHOP inh inactive.
`COCCCNC(=S)NC1CCCCC1` gave WT yeast gro inh inactive, RAM inhibit inactive, L major viab inactive and CHOP inh inactive.
Screening COc1ccc2c(c1)nc(NCCCO)n2Cc1ccccc1 returned CHOP inh inactive.
Screening COc1ccc2c(=O)c(Oc3ccc(C(=O)O)cc3)c(C(F)(F)F)oc2c1 returned WT yeast gro inh inactive, RAM inhibit inactive, L major viab inactive and CHOP inh inactive.
For CCCCCCCc1nc2c(=O)n(C)c3ccccc3c2o1 the results were WT yeast gro inh inactive, RAM inhibit inactive, L major viab inactive and CHOP inh 88.8.
`COc1ccc(C2CC(=O)C3=C(C2)Nc2ccccc2NC3c2coc3ccccc3c2=O)cc1OC` (stereo not given) gave WT yeast gro inh inactive, RAM inhibit inactive, L major viab 93 and CHOP inh inactive.
CCN(CC(=O)NCCC1=CCCCC1)S(=O)(=O)c1ccccc1 was read as CHOP inh inactive.
Screening Cc1nc2ccc(NC(=O)COc3ccccc3)cc2s1 returned WT yeast gro inh 74, RAM inhibit inactive, L major viab inactive and CHOP inh inactive.
